# The antibiotic and cytotoxicity screens of Wong et al. (2023)
# Screen size: about 39,000 compounds; about 3,300 (8.5%) were called active. The sample as a whole holds a higher share of actives than the screen did.
# Test system: HepG2
# Assay: cytotoxicity call (relative viability < 0.9)
# Details: 10 µM
row,SMILES,cytotoxicity call
1,CN(C)CC#Cc1ccc([C@@H]2[C@H](CO)N3C(=O)CN(C(=O)CN(C)C)C[C@@H]23)cc1,inactive
2,Cc1noc(C)c1NC(=O)N[C@H]1C=C[C@H](CC(=O)N2CCN(C)CC2)O[C@H]1CO,inactive
3,C[C@@H]1CN([C@H](C)CO)C(=O)Cc2cc(NS(=O)(=O)c3ccc(F)cc3)ccc2O[C@@H]1CN(C)C(=O)Nc1cccc2ccccc12,inactive
4,C[C@H]1CN([C@@H](C)CO)C(=O)c2cc(NC(=O)Nc3ccc(C(F)(F)F)cc3)ccc2O[C@H]1CN(C)C(=O)Nc1cccc2ccccc12,inactive
5,Cn1c(=O)c2c(ncn2CC(=O)N2CCN(c3ccccc3F)CC2)n(C)c1=O,inactive
6,COc1ccc(CN(C)C[C@@H]2OCCCC[C@@H](C)Oc3ccc(NC(=O)NC(C)C)cc3C(=O)N([C@H](C)CO)C[C@@H]2C)cc1,inactive
7,C[C@@H]1CN([C@H](C)CO)C(=O)c2cc(NC(=O)Nc3ccc(C(F)(F)F)cc3)ccc2O[C@@H]1CN(C)Cc1ccc(C(F)(F)F)cc1,active
8,Cc1ccc(S(=O)(=O)N2C[C@@H](O)COC[C@H]3O[C@H](CC(=O)N[C@@H]4CCN(Cc5ccccc5)C4)CC[C@@H]32)cc1,inactive
9,C[C@H]1CN([C@@H](C)CO)C(=O)Cc2cc(NS(=O)(=O)c3ccc(Cl)cc3)ccc2O[C@@H]1CN(C)Cc1ccc(-c2ccccc2)cc1,inactive
10,C[C@@H]1CN([C@H](C)CO)C(=O)c2cccc(NS(C)(=O)=O)c2O[C@H]1CN(C)Cc1ccc(C(=O)Nc2ccccc2N)cc1,inactive
11,COCCCNC(=O)C[C@H]1SC(=N)NC1=O,inactive
12,O=C(NO)c1cn(-c2ccc(C[C@H]3C(=O)O[C@@H](Cc4ccccc4)[C@H]4[C@@H]5C=CCCC=C5CN43)cc2)nn1,active
13,C[C@H](CO)N1C[C@H](C)[C@@H](CN(C)C(=O)Nc2ccc3c(c2)OCO3)Oc2ncc(-c3cccnc3)cc2C1=O,inactive
14,C[C@@H]1CCCCO[C@@H](CN(C)CC2CC2)[C@H](C)CN([C@H](C)CO)C(=O)c2cc(NC(=O)CCC(F)(F)F)ccc2O1,inactive
15,COc1ccc(NC(=O)Nc2ccc3c(c2)C(=O)N([C@@H](C)CO)C[C@@H](C)[C@@H](CN(C)C(=O)Nc2ccc(OC)cc2)OCCCC[C@H](C)O3)cc1,inactive
16,C[C@@H]1CCCCO[C@@H](CN(C)CC2CCCCC2)[C@H](C)CN([C@H](C)CO)C(=O)c2cc(NS(=O)(=O)c3ccc(Cl)cc3)ccc2O1,active
17,CNC(=O)c1ccc(Nc2ncc(C(F)(F)F)c(NCc3nccnc3N(C)S(C)(=O)=O)n2)cc1,active
18,C[C@@H]1CN([C@H](C)CO)C(=O)c2cc(-c3ccc(C(=O)N(C)C)cc3)cnc2O[C@@H]1CN(C)C(=O)CN(C)C,inactive
19,Cc1noc(C)c1NC(=O)N(C)C[C@H]1Oc2ccc(NC(=O)Cn3cnnn3)cc2CC(=O)N([C@H](C)CO)C[C@@H]1C,inactive
20,C[C@@H]1CCCCO[C@@H](CN(C)C(=O)Nc2cccc3ccccc23)[C@@H](C)CN([C@H](C)CO)C(=O)c2cc(NC(=O)Nc3ccc(C(F)(F)F)cc3)ccc2O1,inactive
21,Cc1noc(C)c1NC(=O)N(C)C[C@H]1OCCCC[C@@H](C)Oc2ccc(NC(=O)Cc3ccccc3)cc2C(=O)N([C@H](C)CO)C[C@@H]1C,inactive
22,C[C@H](CO)N1C[C@H](C)[C@H](CN(C)Cc2ccncc2)Oc2ccc(NC(=O)Nc3ccc(C(F)(F)F)cc3)cc2CC1=O,active

row,SMILES,cytotoxicity call
1,CS(C)(=O)=O,active
2,C[C@@H]1CCCCO[C@@H](CN(C)C(=O)Nc2cccc3ccccc23)[C@H](C)CN([C@H](C)CO)C(=O)c2cc(NC(=O)Cc3ccccc3)ccc2O1,inactive
3,O=S(=O)(NCC[C@H]1CC[C@H](NS(=O)(=O)c2ccccc2Cl)[C@@H](CO)O1)c1ccc(F)cc1,active
4,COc1ncc(NC(=O)C2CC2)c(OC)n1,inactive
5,C[C@H](CCC(=O)NCCS(=O)(=O)O)[C@H]1CC[C@H]2[C@@H]3[C@H](O)C[C@@H]4C[C@H](O)CC[C@]4(C)[C@H]3C[C@H](O)[C@]12C,inactive
6,C[C@H]1CN([C@@H](C)CO)S(=O)(=O)c2ccc(C#Cc3ccncc3)cc2O[C@@H]1CN(C)C(=O)c1ccncc1,active
7,Cc1noc(C)c1NC(=O)N(C)C[C@@H]1Oc2c(NS(=O)(=O)c3cn(C)cn3)cccc2C(=O)N([C@H](C)CO)C[C@H]1C,inactive
8,CN(C)CCCN1C(=O)[C@@]2(Cc3ccccc31)c1ccccc1C(=O)N(C1CCCCC1)[C@H]2c1ccc(CO)cc1,inactive
9,C[C@@H]1CCCCO[C@H](CN(C)Cc2ccc3c(c2)OCO3)[C@@H](C)CN([C@H](C)CO)C(=O)c2cc(NC(=O)C3CCCCC3)ccc2O1,active
10,C[C@H]1CN([C@@H](C)CO)C(=O)Cc2cc(NC(=O)NC3CCCCC3)ccc2O[C@H]1CN(C)S(C)(=O)=O,inactive
11,Cc1ccc(CSc2nnc(CCN)o2)cc1,active
12,C[C@@H]1CN([C@@H](C)CO)S(=O)(=O)c2ccc(C#Cc3ccncc3)cc2O[C@H]1CN(C)C(=O)Nc1ccc2c(c1)OCO2,active
13,CC(/C=C/C(=O)NO)=C\c1ccccc1OCc1cn(-c2ccc(C[C@H]3C(=O)O[C@@H](Cc4ccccc4)[C@H]4[C@@H]5C=CCCC=C5CN43)cc2)nn1,inactive
14,CC(=O)N[C@@H](Cc1cccc(F)c1)C(=O)O,inactive
15,C[C@@H]1CN([C@H](C)CO)C(=O)c2cccc(NC(=O)Nc3ccc(C(F)(F)F)cc3)c2O[C@@H]1CN(C)S(=O)(=O)c1ccc(Cl)cc1,inactive
16,CC(C)(O)C#Cc1cccc(-c2nc(C(=O)NCCCN3CCOCC3)cc3c2[C@@H](CCO)N(S(=O)C(C)(C)C)C3)c1 (some centres undefined),inactive
17,C[C@H]1CN([C@@H](C)CO)C(=O)c2cc(NS(C)(=O)=O)ccc2O[C@H]1CN(C)C(=O)Nc1ccc(F)cc1,inactive
18,C[C@H](CO)N1C[C@H](C)[C@H](CN(C)C(=O)Nc2ccc3c(c2)OCO3)OCc2cnnn2CCCC1=O,inactive
19,C[C@@H]1CN([C@H](C)CO)C(=O)c2cccc(NS(=O)(=O)c3cn(C)cn3)c2O[C@H]1CN(C)Cc1ccc2c(c1)OCO2,inactive
20,COc1ccc(S(=O)(=O)N(C)C[C@H]2Oc3ccc(NS(=O)(=O)c4cn(C)cn4)cc3C(=O)N([C@H](C)CO)C[C@@H]2C)cc1,inactive
21,C[C@@H]1CN([C@@H](C)CO)C(=O)c2cc(NS(=O)(=O)c3ccc(Cl)cc3)ccc2O[C@@H](C)CCCCO[C@H]1CN(C)C(=O)c1ccccc1,inactive
22,COc1cc(C(=O)OCCCN2CCN(CCCOC(=O)c3cc(OC)c(OC)c(OC)c3)CC2)cc(OC)c1OC,inactive

row,SMILES,cytotoxicity call
1,COc1cc(Nc2ncc3c(n2)-c2ccc(Cl)cc2C(c2c(F)cccc2OC)=NC3)ccc1C(=O)O,active
2,COc1cccc(OC)c1O,inactive
3,CN1CCCN=C1C=Cc1cccs1.O=C(O)c1cc2ccccc2c(Cc2c(O)c(C(=O)O)cc3ccccc23)c1O,inactive
4,C[C@H](O)C#Cc1cnc2c(c1)C(=O)N([C@H](C)CO)C[C@H](C)[C@H](CN(C)C(=O)Nc1ccc(C(F)(F)F)cc1)O2,inactive
5,CCS(=O)(=O)Nc1ccc2c(c1)C(=O)N(C)[C@@H]1CC[C@H](CC(=O)N3CCN(C)CC3)O[C@@H]1CO2,inactive
6,C[C@H]1CN([C@@H](C)CO)C(=O)c2cc(NS(=O)(=O)c3cn(C)cn3)ccc2O[C@@H]1CN(C)CC1CCCCC1,inactive
7,O=C(C[C@@H]1C[C@H]2c3cc(NS(=O)(=O)c4ccccc4)ccc3O[C@H]2[C@H](CO)O1)NCC(F)(F)F,inactive
8,CC(C)CC#Cc1cnc2c(c1)C(=O)N([C@H](C)CO)C[C@@H](C)[C@H](CN(C)S(=O)(=O)c1cccs1)O2,inactive
9,C[C@@H]1CN([C@@H](C)CO)C(=O)c2cccc(NS(=O)(=O)c3ccc(Cl)cc3)c2O[C@H]1CN(C)Cc1ccc(Cl)c(Cl)c1,inactive
10,COc1ccc(S(=O)(=O)Nc2ccc3c(c2)C(=O)N([C@H](C)CO)C[C@H](C)[C@H](CN(C)C(=O)Nc2ccc(C(F)(F)F)cc2)OCCCC[C@H](C)O3)cc1,inactive
11,C[C@@H]1CCCCO[C@@H](CN(C)S(=O)(=O)c2ccc(Cl)cc2)[C@@H](C)CN([C@H](C)CO)C(=O)c2cc(NC(=O)CCCCCC(=O)Nc3ccccc3N)ccc2O1,inactive
12,CCCN(C)C[C@H]1OCCCC[C@@H](C)Oc2ccc(NC(=O)Cc3ccccc3)cc2C(=O)N([C@H](C)CO)C[C@H]1C,inactive
13,C[C@H](CO)N1C[C@H](C)[C@H](CN(C)S(C)(=O)=O)Oc2cc(-c3ccccc3F)ccc2S1(=O)=O,inactive
14,Cc1ccc(S(=O)(=O)N(C)C[C@H]2Oc3cc(C#Cc4ccccc4)ccc3S(=O)(=O)N([C@H](C)CO)C[C@H]2C)cc1,inactive
15,C[C@H](CO)N1C[C@H](C)[C@@H](CN(C)C(=O)Nc2ccc3c(c2)OCO3)OCCCC[C@H](C)Oc2ccc(NC(=O)Nc3cccc4ccccc34)cc2C1=O,inactive
16,COc1ccc(S(=O)(=O)Nc2cccc3c2O[C@H](CN(C)Cc2ccc(Cl)c(Cl)c2)[C@@H](C)CN([C@@H](C)CO)C3=O)cc1,inactive
17,C[C@@H]1CCCCO[C@H](CN(C)S(=O)(=O)c2ccc(Cl)cc2)[C@H](C)CN([C@H](C)CO)C(=O)c2cc(NC(=O)C3CCCCC3)ccc2O1,active
18,COc1ccc(NC(=O)Nc2ccc3c(c2)C(=O)N([C@H](C)CO)C[C@@H](C)[C@@H](CN(C)S(=O)(=O)c2cccs2)OCCCC[C@H](C)O3)cc1,inactive
19,COc1ccc(NC(=O)N(C)C[C@H]2Oc3ccc(NS(C)(=O)=O)cc3CC(=O)N([C@H](C)CO)C[C@H]2C)cc1,inactive
20,C[C@H]1CN([C@@H](C)CO)C(=O)Cc2cc(NC(=O)Nc3ccc4c(c3)OCO4)ccc2O[C@H]1CN(C)Cc1ccc(-c2ccccc2)cc1,inactive
21,CC(C)NC(=O)Nc1ccc2c(c1)C(=O)N([C@@H](C)CO)C[C@@H](C)[C@@H](CN(C)Cc1ccc(Oc3ccccc3)cc1)O2,inactive
